SMILES strings stand for the structures. Hit rate of the full screen: of about 2,100 compounds, about 760 (36%) were called active. Only a sample is shown. A number with no mark means an inactive call.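 How the source made its calls: active means thallium-flux fluorescence traces judged by eye to show enhanced or reduced glutamate response, manual score 1 or -1, so both directions (some results past the limit were not filed as active); inactive means the rest, including fluorescent or raised-baseline compounds.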

The assay in a line: non-GIRK thallium flux modulation in mGlu8 cells, confirmation, counter-screen for GIRK activator project, cell-based, HEK-293 rmGlu8, no GIRK (AID 623868).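 Further: extra codes mark interference with 3 for fluorescent and 4 for baseline rise.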 The following applies: thallium flux fluorescence, at 10 µM, actives lie on both sides, codes: 1 enhancer, -1 blocker, 0 none, thallium stimulus containing EC20 glutamate. (Counterscreens check selectivity or assay interference.)
On to `Cc1ccc(CC(=O)N2CCN(c3cccc(C(F)(F)F)c3)CC2)cc1`, for which the manual score was 0.
For `O=C(Nc1nncs1)c1ccccc1NS(=O)(=O)c1cccs1`, the manual score was 0.
Take `Cc1ccc(NC(=O)Cn2cccc2)cc1Cl`: the manual score was 0.
Turning to `Cc1ccc(C(=O)NNC(=S)NC(=O)c2ccc(Cl)cc2)cc1`, the manual score was 1 (active).
The result for `COc1ccc(Cn2c(=S)[nH]c3ccsc3c2=O)cc1` reads 1 (active); that for `O=C(COc1ccc(Cl)cc1Cl)NC(=S)N1CCCc2ccccc21`, 1 (active).
Take `Cc1cc(C)c2nc(SCC(=O)NCCC3=CCCCC3)cc(C)c2c1`: the manual score was 1 (active).
On to `CC(Sc1nc2ccccc2c(=O)[nH]1)C(=O)O` (centres undefined), for which the manual score is 0.
For `S=c1[nH]nc(CSc2nc3ccccc3s2)n1C1CCCCC1`, the manual score is 1 (active).
With `CCN(C(=O)COc1cc(=O)n(CC)c2ccccc12)c1cc(Cl)ccc1OC`, the manual score is 0.
The value for `COc1ccc(NC(=S)SC)cc1OC` was 0.
`CC(/C=N/n1c(-c2ccco2)n[nH]c1=S)=C\c1ccccc1`: the manual score was 1 (active).
As to `O=C(Cc1csc(Nc2nc(=S)[nH]c3ccccc23)n1)NCc1cccc(Cl)c1`, the manual score is 1 (active).
As to `O=c1c(O)c(-c2cccs2)oc2ccccc12`, the manual score is 3.
`CC(C)=CCC(C)(C)CNC(=O)NC1CCCCC1`: the manual score was 0.
For the compound `CC(C)CNC(=S)NNC(=O)c1csc2c1CCC(C)C2` (centres undefined), the manual score was 0.
`COc1ccc(C)cc1NC(=O)NCCC1=CCCCC1`: the manual score is 0.
The value for `O=C(COC(=O)C1CC(=O)N(Cc2ccccc2)C1)Nc1ccc2c(c1)OCO2` (centres undefined) was 0; that for `CCSc1nnc(NC(=O)NC(CC)(C(F)(F)F)C(F)(F)F)s1` was 0.
Consider `Cc1cc2nc(CCN(C(=S)NCC(C)C)C3CCCC3)[nH]c2cc1C`, for which the manual score is 0.
On to `Cc1ccc(C)c(NC(=S)NNC(=O)c2csc3c2CCCC3)c1`, for which the manual score was 1 (active).
In the case of `Fc1ccc(NC(=S)NN=C2CCCCCC2)cc1`, the manual score was 1 (active).
`O=C1NC(=S)/C(=C\c2ccc(-c3ccccc3Cl)o2)S1`: the manual score is 3.
The value for `O=C(CC(=O)Nc1ccccn1)Nc1ccccn1` was 0.
On to `CN1CCN(CC(=O)N2c3ccccc3C(C)(c3ccc(Cl)cc3)CC2(C)C)CC1` (centres undefined), for which the manual score was 0.
Consider `CCCCc1cc(=O)oc2cc(C)cc(O)c12`, for which the manual score was -0.5.
Turning to `S=C1NC2=C(CCCC2)C2(CCCCC2)N1`, the manual score is 0.
The result for `O=C1c2cccc3c(O)ccc(c23)C(=O)N1Cc1ccccc1` reads 3; that for `O=C1CC(C(=O)Nc2ccc(Br)cc2)C2(CCCC2)O1` (centres undefined), 0; that for `CN=C1SC(C(=O)O)CC(=O)N1C` (centres undefined), 0.
As to `C=CCn1c(=S)[nH]c2ccccc2c1=O`, the manual score is 1 (active).
In the case of `CCC(C)NC(=O)c1ccccc1NC(=O)Nc1ccccc1` (centres undefined), the manual score was 0.5.
The value for `CN(C(=O)CSC1=Nc2ccccc2C2=NC(c3ccccc3)C(=O)N12)C1CCCCC1` (centres undefined) was -1 (active); that for `COc1cc(/C=C2/C(=O)N=C(N)N2C)cc(OC)c1OC` was 0; that for `O=C(Nc1ccc(OCC(=O)N2CCC(Cc3ccccc3)CC2)cc1)c1ccco1` was 0.
The result for `N#CCN1C(=S)N=C(Nc2cccc(Cl)c2)C12CCCCC2` reads 0; that for `COc1ccc(NC2=NC(=S)N(c3ccccc3C)C23CCCCC3)cc1`, 1 (active).
As to `O=C(NC(=Nc1ccccc1)N1CCOCC1)Nc1ccccc1`, the manual score is 0.
On to `COc1ccccc1NC(=O)C(=O)NNC(=O)c1ccco1`, for which the manual score was 1 (active).
The result for `Cn1cccc1/C=N/n1c(-c2ccc(C(C)(C)C)cc2)n[nH]c1=S` reads 0; that for `Cc1ccccc1CNS(=O)(=O)c1ccc2c(c1)OCCO2`, 0; that for `Oc1ccccc1CNc1ccc(Br)cn1`, 0.
For `CCN(C#N)c1nc(NC(C)C)nc(NC(C)C)n1`, the manual score was 0.
Turning to `S=C(Nc1ccc(Cl)cc1Cl)Nc1ccccc1Oc1ccccc1`, the manual score is 1 (active).
Take `Cc1c(C)[n+](=O)c2c(n1[O-])CCC2`: the manual score was 0.
The value for `NC(=O)SCC(=O)Nc1ccc(Cl)cc1` was 0.
`Cc1cs/c(=N\N=C\c2cccc([N+](=O)[O-])c2)n1Cc1ccco1`: the manual score was 0.
`CC(C)(C)c1ccc(OCCON2C(=O)CCC2=O)c(Cl)c1`: the manual score is 0.
The result for `CCCCC(=O)N1CCCC(c2nc3c(nnn3Cc3cc(C)ccc3C)c(=O)[nH]2)C1` (centres undefined) reads 0; that for `CCCCn1c(-c2csc3c2CCCC3)n[nH]c1=S`, 0.
Take `C=CCNc1nc(N2CCCC2)nc2ccccc12`: the manual score is 0.
`O=C1NC(=O)/C(=C\c2ccccc2Oc2ccc(F)c(F)c2)S1`: the manual score was 0.
`CC(C)c1ccc(-c2noc(C3CCCN(S(C)(=O)=O)C3)n2)cc1` (centres undefined): the manual score is 0.
For `CCOc1ccc2nc(/N=C/c3c(C)[nH]n(-c4ccc(C)cc4)c3=O)sc2c1`, the manual score is 1 (active).
Take `CC(C)C(=O)Nc1ccccc1N1CCN(C(=O)c2ccccc2)CC1`: the manual score was -1 (active).
Regarding `C=CCn1c(=S)[nH]c2sc3c(c2c1=O)CCC3`, the manual score is 1 (active).
Consider `CCOC(=O)C1=NN(C(=O)c2ccc(C)cc2)C(O)(c2ccc(Cl)cc2)C1` (centres undefined), for which the manual score was 1 (active).
The result for `COc1cccc(OCCc2c(C)n[nH]c2C)c1` reads 0.
Turning to `CCc1cccc(NC(=O)NC2CCCCC2)c1`, the manual score is -0.5.
As to `O=C(NC(=S)N1CCCc2ccccc21)c1ccc(Br)cc1`, the manual score is 1 (active).
Take `CCOC(=O)c1ccc(NC(=O)N2CCN(Cc3cccc(F)c3)CC2)cc1`: the manual score was 0.
On to `COc1ccccc1C(=O)N1c2ccccc2Sc2ccccc21`, for which the manual score is -1 (active).
Turning to `Cc1ccc(-c2nnn(CC(=O)N3CCCCC3)n2)c(-n2cnnn2)c1`, the manual score was 0.
The value for `O=C(NNc1nc2ccccc2nc1C(F)(F)F)c1ccccc1` was 1 (active); that for `CC(Oc1ccc(Cl)cc1Cl)C(=O)NC(=S)N1CCc2ccccc21` (centres undefined) was 1 (active).
For `CCN(CC)c1ccc2cc(C(=O)NNC(=O)c3ccc(S(=O)(=O)N4CCCCC4)cc3)c(=O)oc2c1`, the manual score was 0.
On to `CCOC(=O)c1ccccc1NC(=O)CSc1nnc(COc2ccccc2)n1CC`, for which the manual score is 0.
In the case of `CCOC(=O)C1CCN(C(=O)N(C)C)CC1`, the manual score is 0.
The value for `Cc1ccccc1-c1nc(CN2CCC(C(=O)NCc3ccco3)CC2)c(C)o1` was 0.

(Values after PubChem BioAssay AID623868 (Vanderbilt High Throughput Screening Facility, 2012).)
